“And” between values parts separate entries of the source, which are not always exact repeats. Equal values may be shown once. A structure can be active in one record and inactive in another. The source made the active and inactive calls. How the source made its calls: active means hit-call score of the fitted dose curve at least 0.9, where 1 is the maximum; inactive means score below 0.9.

Nuclear factor erythroid 2-related factor 2 (Homo sapiens), sequence (Q16236 whole entry, looked up): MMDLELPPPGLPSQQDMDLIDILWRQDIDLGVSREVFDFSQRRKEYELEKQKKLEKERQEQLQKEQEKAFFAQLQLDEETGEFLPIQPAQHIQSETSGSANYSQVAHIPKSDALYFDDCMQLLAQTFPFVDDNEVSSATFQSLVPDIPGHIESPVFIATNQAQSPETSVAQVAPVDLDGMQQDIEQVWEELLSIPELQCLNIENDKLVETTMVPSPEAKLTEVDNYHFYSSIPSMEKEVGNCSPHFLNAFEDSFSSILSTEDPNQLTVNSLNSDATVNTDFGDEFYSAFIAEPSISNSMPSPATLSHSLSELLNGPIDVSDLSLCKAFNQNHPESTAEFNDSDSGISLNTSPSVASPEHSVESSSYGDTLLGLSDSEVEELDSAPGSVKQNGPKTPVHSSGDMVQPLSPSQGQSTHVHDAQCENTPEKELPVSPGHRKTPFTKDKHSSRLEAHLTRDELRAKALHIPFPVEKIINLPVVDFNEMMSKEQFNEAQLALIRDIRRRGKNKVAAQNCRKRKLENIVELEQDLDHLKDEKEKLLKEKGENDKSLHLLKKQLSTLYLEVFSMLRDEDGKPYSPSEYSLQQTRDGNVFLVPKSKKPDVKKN

Read-out in the test: Nuclear factor erythroid 2-related factor 2 (Homo sapiens) (UniProt Q16236)
Kind of test: LTEA_HepaRG_NFE2L2: Life Technologies and Expression Analysis (LTEA) Assay for Nuclear factor erythroid 2-related factor 2 (NFE2L2) Transcription Factor using HepaRG (AID 2283527).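 On outcome: TaqMan qRT-PCR transcript level normalised to ACTB GAPDH and POLR2A housekeeping genes.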 The conditions noted are these: mRNA level, 48 h; actives raise or lower the signal. As for the experimental part:
LTEA_HepaRG is a cell based, multiplexed-readout assay that uses HepaRG, a human liver cell line, with measurements taken at 48 hours after chemical dosing on a 96-well plate.LTEA_HepaRG_NFE2L2 is one of 102 assay component(s) measured in the LTEA HepaRG cell culture assay. It is a marker of Inflammation/injury.Data from the assay component LTEA_HepaRG_NFE2L2 was analyzed into 1 endpoint. This assay endpoint, LTEA_HepaRG_NFE2L2, was analyzed with bidirectional fitting relative to DMSO as the negative control and baseline of activity. Using a type of inducible reporter, measures of mRNA induction for gain or loss-of-signal activity can be used to understand regulation of transcription factor activity. To generalize the intended target to other relatable targets, this assay endpoint is annotated to the dna binding intended target family, where the subfamily is basic leucine zipper.
A total of 1060 chemcials from the ToxCast library were tested in eight-point concentration-response experiments. Cell culture and cytotoxicity assays were conducted at Thermo Fisher Scientific's Custom Services facility (Madison, WI). A single lot of human HepaRG cells (Thermo Fisher Scientific, Frederick, MD) was used for the cell culture experiments. 96-well format collagen type I coated plates of human HepaRG cells were prepared using established methods. Briefly, cryopreserved HepaRG cells were thawed, plated at a density of approximately 100,000 cells/well in HepaRG Thaw, Plate, and General Purpose media (HPRG770, Thermo Fisher Scientific), and incubated for 48 hours. 0.5% DMSO was selected as vehicle control to balance the requisite need of DMSO in HepaRG cultures to maintain differentiation (for example, baseline metabolism, proportions of hepatocytes vs. cholangiocytes), while enabling further hepatic receptor pathway activation (for example, PXR and CAR) in response to chemical exposure. 48 hours after plating, the culture medium was replaced with HepaRG Serum-Free Incudtion Media. Cells were exposed to each test chemical in duplicate and maintained in CO2 incubators for another 48 hours. Chemical plates were thawed to room temperature and 200x concentrations of treatment groups were prepared. 8-point conentration-reponse curves were made with the highest exposure at 100 uM, followed by half-log dilutions, all in 0.5% DMSO. Each test plate contained variouse controls, induction positive controls (1mM phenobarbital), cytotoxicity positive controls ([…] aflatoxin B1), vehicle controls (0.5% DMSO), and total lysis controls (0.5% DMSO). Cell morphology images were taken using an Essen IncuCyte FLR automated microscope, with six 96-well plates imaged in about 24 minutes. Images were captured and exported and JPEG files. Spent culture media was transfered to black-well plates for the LDH assay, and remaining media was sorted at -80 C for later use. Cells were treated with RLT buffer and frozen until shipped for gene expression analysis. Total RNA was isolated from the cell suspension in 75 uL of Buffer RLT (Qiagen, Germantown, MD 20874) by Quintiles/Expression Analysis (Durham, NC) using a custom isolation procedure. Total RNA from each plate well was transferred to a preamplification plate. Fluidigm's 96.96 Dynamic ArrayTM (Fluidigm, Amsterdam, the Netherlands) technology was used for gene expression analyses by quantitative reverse transcription polymerase chain reaction (qRT-PCR, performed by Quintiles/Expression Analysis, Durham, NC)89. Standard TaqManTM Assays (Applied Biosystems/ThermoFisher Scientific, Foster City, CA) were used to assess the expression of 93 genes selected based on their selectivity and sensitivity to important hepatic receptors known to be modulated by environmental chemicals; importance in human hepatocyte functionality; and hepatotoxicity. […]
In the case of `O=C(Nc1ccc([N+](=O)[O-])cc1Cl)c1cc(Cl)ccc1O`, the outcome was inactive.
Regarding `CCCOC(=O)NCCCN(C)C`, the outcome was inactive.
Consider `CC(C)CCCCCCc1ccc(O)cc1`, for which the outcome was inactive.
Regarding `CCNc1nc(N)nc(Cl)n1`, the call was inactive.
Regarding `O=C(c1ccccc1)C1CCCCC1`, the outcome was inactive.
Take `c1ccc(Nc2ccccc2)cc1`: the result was inactive.
Broadly, the AC50 is the concentration at which the activity in the assay is half-maximal. Take `CCCCOCCOCCOCc1cc2c(cc1CCC)OCO2`: the AC50 is 9.6 µM (active).
For `CCOC(=O)COc1cc(-n2ncc(C(F)(F)F)c(C)c2=O)c(F)cc1Cl`, the result was inactive.
Same read-out and setting: for `O=C(c1ccc(O)cc1O)c1ccc(O)cc1O` the value was “inactive”; for `CCOC(=O)c1ccc(O)cc1`, “inactive”; for `CCCN(CCC)c1c([N+](=O)[O-])cc(C(F)(F)F)c(N)c1[N+](=O)[O-]`, “inactive”.
As for `S=C(S)NCCNC(=S)S.[Mn+2].[S-]C([S-])=NCCN=C([S-])[S-].[Zn+2]`, the AC50 was 255 nM (active) and 539 nM (active); the outcome was inactive.
As to `CN(C)C(=O)Nc1ccc(Cl)c(Cl)c1`, the AC50 is 83.3 µM (active).
Regarding `CCCCC(CC)CN1C(=O)C2C3C=CC(C3)C2C1=O` (stereo not given), the result was inactive.
Regarding `CC(C)(C)[C@@H](O)[C@@H](Cc1ccc(Cl)cc1)n1cncn1`, the compound was called inactive.
As to `Oc1ccc(C(c2ccc(O)cc2)C(Cl)(Cl)Cl)cc1`, the AC50 was 78.2 µM (active).
`CC1(C)C(C=C(Cl)Cl)C1C(=O)OCc1cccc(Oc2ccccc2)c1` (stereo not given): the compound was called inactive.
On the same count and under the same terms, for `CCOC(=O)NCCOc1ccc(Oc2ccccc2)cc1` the value was “inactive”; for `C#C[C@]1(O)CC[C@H]2[C@@H]3CCC4=CC(=O)CC[C@@H]4[C@H]3CC[C@@]21CC`, “inactive”.
Turning to `CCCCC(CC)COC(=O)c1ccccc1C(=O)O` (stereo not given), the outcome was inactive.
As to `O=C(O)C1(C(=O)Nc2ccc(Cl)cc2Cl)CC1`, the outcome was inactive.
In the case of `c1ccc2[nH]c(-c3cscn3)nc2c1`, the AC50 was 50 µM (active).
As to `COC(=O)c1ccccc1C(=O)O`, the result was inactive.
As for `CSC(=O)c1cccc2nnsc12`, the result was inactive.
On the same count and under the same terms, next, `CC(=O)[C@H]1CC[C@H]2[C@@H]3CCC4=CC(=O)CC[C@]4(C)[C@H]3CC[C@]12C`: “inactive”; `COc1c(Cl)ccc(Cl)c1C(=O)O`: “inactive”.
Same read-out and setting: for `CCCCOC(=O)C(C)Oc1ccc(Oc2ccc(C(F)(F)F)cn2)cc1` (stereo not given) the value was “inactive”; for `CCN(CC)C(=O)c1cccc(C)c1`, “inactive”; for `C[C@]12C[C@H](O)[C@H]3[C@@H](CCC4=CC(=O)CC[C@@]43C)[C@@H]1CC[C@@H]2C(=O)CO`, “inactive”.
In the case of `C[C@]12CC[C@@H]3c4ccc(O)cc4C[C@@H](CCCCCCCCCS(=O)CCCC(F)(F)C(F)(F)F)[C@H]3[C@@H]1CC[C@@H]2O` (stereo not given in full), the call was inactive.
With `Cc1nn(C)c(Oc2ccccc2)c1C=NOCc1ccc(C(=O)OC(C)(C)C)cc1`, the AC50 was 33 µM (active).
With `CC(=O)S[C@@H]1CC2=CC(=O)CC[C@]2(C)[C@H]2CC[C@@]3(C)[C@@H](CC[C@@]34CCC(=O)O4)[C@H]12`, the compound was classed as inactive.
On the same count and under the same terms, next, `S=C([S-])NCCNC(=S)[S-].[Mn+2]`: “inactive”; `N[C@@H](Cc1cc(I)c(Oc2ccc(O)c(I)c2)c(I)c1)C(=O)O`: “inactive”.
For `CCCN(CCC)C(=O)SCC`, the result was inactive.
As for `N#CSCSc1nc2ccccc2s1`, the compound was called inactive.
As for `CCCOC(=O)c1ccc(C(=O)OCCC)nc1`, the compound was called inactive.
On the same count and under the same terms, for `CCC(C)OC(=O)N1CCCCC1CCO` (stereo not given) the value was “inactive”; for `OB(O)O`, “inactive”.

These data come from PubChem BioAssay (EPA / NIEHS).
